# Screening data: PubChem BioAssay, National Center for Advancing Translational Sciences (NCATS)
# FBPA coupling cs: qHTS Assay for Inhibitors of Fructose-1,6-bisphosphate Aldolase from Giardia Lamblia: Coupling assay counterscreen. coupling enzyme system counterscreen, AmpLite Red fluorescence. activity change, negative = inhibition, % at 58.2 µM, hits read low. 290,000 tested, 0.67% active; in the data active = activity change below about -30%; note: % is set by controls: 0 for no effect and ±100 for the full control effect
#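 Counterscreen of the coupled detection system alone, without aldolase: glyceraldehyde-3-phosphate coupling enzymes plus AmpLite Red readout. Compounds at 57.5 uM final, 10 min RT preincubation, 20 min RT reaction, fluorescence 525/598 nm.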
# TexasRed fluor: Total Fluorescence Counterscreen for Inhibitors of the Interaction of Thyroid Hormone Receptor and Steroid Receptor Coregulator 2; TRb/SRC2 Texas Red total fluorescence interference; Potency, µM (highest dose often 106 µM), inactives show at the top dose fluorescence change, negative = quenching; 280,000 tested, 0.29% active; AID 1479, 2009; active = well fitted curve in either direction with a large enough effect; inconclusive = small, poorly fitted or top-dose-only effect; note: potency is the fitted concentration of half-maximal effect; % is set by controls: 0 for no effect and ±100 for the full control effect
#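 Flags fluorescent or light-absorbing compounds by total fluorescence, S + 2P, at 555 nm excitation and 632 nm emission. Mixture: 20 nM Texas Red SRC2 peptide, 0.6 uM human TRb LBD, 1 uM T3, 5% DMSO; compound exposure 5 h at ambient temperature.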
# HTT ATP protect: qHTS Multiplex Assay to Identify Dual Action Probes in a Cell Model of Huntington: Cytoprotection (ATP); PC12 HTT-Q103 induced, cytoprotection, ATP luminescence, 40 h; Potency, µM (highest dose often 56.4 µM), for inactives: cytoprotection (ATP increase), actives largely listed as activators; 230,000 tested, 0.14% active; note: potency is the fitted concentration of half-maximal effect; % of control where 0% means no effect; nearly all actives have a fitted effect of over 45% in size
#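 ATP quantification (ATPlite) reports survival of PC12 cells in which tebufenozide, 100 nM final, switches on Htt exon 1 with 103 glutamines linked to GFP; compounds are titrated.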
# HTT aggregate: qHTS Multiplex Assay to Identify Dual Action Probes in a Cell Model of Huntington: Aggregate Formation (GFP) | Potency, µM (doses to about 46.1 µM), for the others: top-dose activity change, negative = inhibition, actives largely listed as inhibitors | 220,000 tested, 1.1% active | PC12 HttQ103-GFP aggregates, Acumen cytometry, 40 h; note: potency is the fitted concentration of half-maximal effect; % is set by controls: 0 for no effect and ±100 for the full control effect; nearly all actives have a fitted effect of over 60% in size
#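 PC12/HTTQ103-GFP, ecdysone-inducible; teb 100 nM; cpd qHTS titration; GFP aggregates read on laser cytometer, Ex 488/Em 500-530 nm.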
# TRb-SRC2 inh: qHTS for Inhibitors of the Interaction of Thyroid Hormone Receptor and Steroid Receptor Coregulator 2; Thyroid hormone receptor beta (Homo sapiens), P10828; TRbeta-SRC2 peptide binding, fluorescence polarization; receptor liganded with 1 µM T3; Potency, µM (titrated, usually from 106 µM), without a hit: at the top dose activity change, negative = inhibition, most hits filed as inhibitors; 280,000 tested, 0.065% active; AID 1469, 2008;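 note: potency is the fitted concentration of half-maximal effect; plate controls were bound peptide for no effect and peptide without receptor for full effect; nearly all actives have a fitted effect of over 50% in size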
# Target sequence (P10828 whole entry, looked up): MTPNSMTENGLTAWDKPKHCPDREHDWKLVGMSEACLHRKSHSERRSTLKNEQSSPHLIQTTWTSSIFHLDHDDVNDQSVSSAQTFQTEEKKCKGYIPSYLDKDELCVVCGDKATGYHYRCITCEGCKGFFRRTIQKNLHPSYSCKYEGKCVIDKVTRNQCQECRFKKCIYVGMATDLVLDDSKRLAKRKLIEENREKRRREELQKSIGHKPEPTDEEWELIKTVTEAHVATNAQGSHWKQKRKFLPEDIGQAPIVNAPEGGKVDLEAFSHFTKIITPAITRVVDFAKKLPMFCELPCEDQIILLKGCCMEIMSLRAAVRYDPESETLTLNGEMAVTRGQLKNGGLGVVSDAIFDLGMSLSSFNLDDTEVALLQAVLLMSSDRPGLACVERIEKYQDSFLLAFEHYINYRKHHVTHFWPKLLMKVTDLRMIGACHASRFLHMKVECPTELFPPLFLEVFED
#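 Human TRb LBD (0.6 uM) plus Texas Red-labeled SRC2 peptide (20 nM), 1uM T3, 5% DMSO, 5 hr at ambient temperature. Decreased polarization (555/632 nm) flags inhibition; data normalized to free and bound peptide controls.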
# JMJD2E inh: qHTS Assay for Inhibitors of Human Jumonji Domain Containing 2E (JMJD2E); JMJD2E catalytic domain, FDH-coupled NADH fluorescence (FDH is formaldehyde dehydrogenase); Potency, µM (doses to about 57.1 µM), for inactives: top-dose activity change, negative = inhibition, usual class: inhibitors; 230,000 tested, 1.6% active; AID 2147, 2009; active = well fitted inhibition curve with a large enough effect, not every such curve was filed as active; inconclusive = small, poorly fitted or top-dose-only effect, or another doubt; inactive = no such curve, though single readings can be large or run the other way;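 note: potency is the fitted concentration of half-maximal effect; 0% = wells with enzyme and -100% = buffer wells without enzyme; nearly all actives have a fitted effect of over 50% in size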
# An asterisk follows results filed as active; ? = inconclusive; nt = not tested or not shown; [ ] = another dose, or the depositor's remark. A selection: hits, their analogues and other compounds. The true share with any hit is near 2%. Unless noted, calls come from the whole dose curve; as a rule, active = well fitted curve in the direction sought with a large enough effect; inconclusive = small, poorly fitted or top-dose-only effect, or another doubt; inactive = no such curve, though single readings can be large; an effect the other way counts as inactive or inconclusive.
SMILES,FBPA coupling cs,TexasRed fluor,HTT ATP protect,HTT aggregate,TRb-SRC2 inh,JMJD2E inh
O=C(NCc1ccc2[nH]c3c(c2c1)CCCC3)c1ccc(S(=O)(=O)N2CCOCC2)cc1,-1,-1%,nt,-11%,4%,-9%
CN=c1scc(-c2ccccc2F)n1/N=C/c1ccc(O)c(O)c1O,-47*,-23%,-46%[10 µM],3%,-4%,10µM*
CC(=O)NC(c1ccc(C)cc1)c1cc(Cl)c2cccnc2c1O (centres undefined),1,nt,nt,nt,nt,nt
Cc1ccsc1C1Nc2ccc3ncccc3c2C2=C1C(=O)CC(C)(C)C2 (centres undefined),-31*,-3%,-51%[10 µM],-18%[9.22 µM],-1%,5%
O=C1CCCC2=C1C(c1ccc(O)c(O)c1)Nc1ccc3ncccc3c12 (centres undefined),-14,-8%,14%[10 µM],23%,0%,25µM*
COC(=O)C1=C(C(=O)OC)[C@@H]2N(C)c3ccccc3[C@@]23C[C@@H](C(=O)OC)N(S(=O)(=O)c2ccc([N+](=O)[O-])cc2)C3=N1,-6,-4%[11.2 µM],8%[10 µM],nt,6%[11.2 µM],-6%[11.4 µM]
CCN1CCN(c2nc3ccccc3nc2C(C#N)S(=O)(=O)c2ccc(C)cc2)CC1 (centres undefined),3,-5%,6%,9%[9.22 µM],-2%,-19%
CN(C)[C@H]1C(=O)C(C(=O)NCN2CCCC2)=C(O)[C@]2(O)C(=O)C3=C(O)c4c(O)cccc4[C@](C)(O)[C@H]3C[C@H]12,nt,14µM*[quencher],-15%[10 µM],1%,?,nt
O=C1CC(c2ccccc2)=NN1c1nc(-c2ccccc2)cs1,5,32µM*[quencher],-6%[10 µM],?,?,0%
CCN(CC)CCn1c2ccccc2c2cnc(N=CN(C)C)c(C#N)c21,0,-2%,-87%,2%,4%,?
COc1ccc(NC(=O)N2CC3(CCNCC3)C2)cc1,2,nt,-14%,nt,nt,nt
COc1cc(OC)c(OC)cc1/C=N/NC(=O)c1ccc2nc[nH]c2c1,0,-9%,7%[10 µM],-15%[9.22 µM],0%,?
COc1ccc(NC(=O)/C(Cl)=C(/Cl)S(=O)Cc2ccc(Cl)cc2)cn1 (centres undefined),-1,-2%,-155%,4.5µM*,-4%,1%
O=C(CC(NCc1cccnc1)C(=O)O)Nc1ccc(F)cc1 (centres undefined),nt,-4%,nt,nt,13%,nt
Fc1ccccc1C1CC(c2ccco2)=Nc2ccccc2S1 (centres undefined),5,3%,-1%[10 µM],40%[9.22 µM],-3%,28µM*
COC1CC2CCC(C)[C@](O)(O2)C(=O)C(=O)N2CCCCC2C(=O)OC(C(C)CC2CCC(O)C(OC)C2)CC(=O)C(C)/C=C(/C)C(O)C(OC)C(=O)C(C)CC(C)C=CC=C/C=C\1C (some centres undefined),nt,nt,-35%,-2%,nt,nt
CC1=CN2C(=N)/C(=C/c3ccc([N+](=O)[O-])o3)C(=O)N=C2S1,-32*,45µM*[fluorescent],-42%[10 µM],?,-7%,28µM*
COC(=O)c1ccccc1NC(=O)COC(=O)c1ccccc1N=Nc1ccc(N(C)C)cc1,-1,-1%,-43%[10 µM],6.3µM*,-4%,-3%
CCN(CC)CC(=O)n1c2c(c3ccccc31)CCCC2,-1,0%,-3%,-8%,-2%,?
C=CC(=O)OCC[N+](C)(C)C,nt,-2%[201 µM],nt,nt,2%[201 µM],nt
COc1ccccc1NCCC(=O)OCC(=O)NC1CC1,-5,3.5µM*[quencher],-29%[1.9 µM],-6%,?,2%
N#C/C(=C\c1ccc(O)c(O)c1)C(=O)N1CCCC1,-6,-8%,2%,-3%,-8%,14µM*
Cn1ncc(Cl)c1C(=O)N/N=C/c1ccccn1,-53*,-6%,nt,3%,-2%,-2%
CCc1ccccc1NS(=O)(=O)c1ccc(-c2coc(C)n2)cc1,nt,11µM*[quencher],nt,nt,-20%,nt
Cc1ccc(NC(=S)Nc2ccc3nc(-c4ccccn4)c(-c4ccccn4)nc3c2)cc1C,-53*,-3%,-1%[0.074 µM],24%,-2%,?
SMILES,FBPA coupling cs,TexasRed fluor,HTT ATP protect,HTT aggregate,TRb-SRC2 inh,JMJD2E inh
Cc1oc(CC(C)C)cc1C(=O)NCCCC(=O)O,0,0%,5.6µM*,?,0%,-11%
C/C(=N\NC(=O)CCCCCNC(=O)c1ccccc1)c1ccccc1O,0,-3%,-15%[10 µM],?,5%,?
O=C1c2ccccc2C(=O)N1/N=C/c1ccc(O)c(O)c1,1,-3%,nt,-3%,-2%,16µM*
CS(=O)(=O)N1CCC2(CCN(Cc3nccs3)CC2)CC1,3,nt,9%,nt,nt,nt
Cc1ccc(/C(C#N)=C\c2ccc(N3CCOCC3)o2)cc1,-25,13%,17%[10 µM],-5%[9.22 µM],-4%,16µM*
CCc1ccccc1NC(=O)N1CCOc2ccccc21,nt,0.0089µM*[quencher],nt,nt,0%,nt
O=C(O)c1cccc(NS(=O)(=O)c2ccc3c(c2)C(=O)c2ccccc2C3=O)c1,4,-9%,3%[10 µM],6%[9.22 µM],0%,0%
O=c1cc(-c2ccccc2O)oc2ccc3ccccc3c12,-1,0%,-104%[1.9 µM],nt,-5%,2%
O=C(NCc1cccc(Br)c1)c1cccn1-c1nnc(N2CCCCC2)s1,nt,-1%,nt,nt,-3%,nt
COc1ncc2nc(-c3ccc(F)cc3)c(=O)n(-c3ccccc3)c2n1,-2,nt,-72%,nt,nt,nt
CCC(NC(=O)Nc1nnc(C(F)(F)F)s1)(C(F)(F)F)C(F)(F)F,-10,-4%,-73%,1.6µM*,-2%,10%
CCCCCCCCCCCC[N+](C)(C)[O-],nt,-4%[201 µM],nt,nt,2%[201 µM],nt
Clc1ccc(-n2nnc(-c3nccs3)n2)cc1Cl,2,2%,-16%[10 µM],9%[9.22 µM],-2%,13µM*
COc1cc(CN(C(=O)c2ccc(OC(C)C)cc2)C2CCS(=O)(=O)C2)cc(OC)c1OC (centres undefined),nt,1259µM*[quencher],nt,nt,-8%,nt
O=C(O)c1ccc(N=NNc2cccc([N+](=O)[O-])c2)cc1,8,0%,-44%,5%,2%,-5%
Cc1ccc(C(=O)Cn2c(C(=O)/C=C/c3ccccc3)nc3ccccc32)cc1,-2,nt,-57%,11µM*,nt,18%
O=S(=O)(Nc1cc(Sc2cccc3cccnc23)c(O)c2ccccc12)c1ccccc1,-55*,-2%,nt,?,2%,28µM*
